The values that follow come from PMC7819943, “Rice protein-binding microarrays: a tool to detect cis-acting elements near promoter regions in rice”.

Over roughly 68,000 sequences, “fluorescence intensity (a.u.)” has its median near 9,100; the highest 2% begin near 16,000. This excerpt belongs to a sample that is enriched for the highest values.

The assay deals with OsWRKY34 (Oryza sativa, UniProt Q0JBA9 1-250). As to the kind of experiment: protein-binding microarray (RPBM); PBS, 2% BSA, 51.3 ng/ul salmon testes DNA, 50 uM zinc acetate, 200 nM TF, 25 C, 1 h; high values mean tight binding. The settings on record: protein: recombinant; tags: N-terminal polyhistidine and DsRed monomer fusion (pET32a); label: CyDye5-dUTP incorporated in the synthesized complementary strand; 3' TTTTT single-stranded linker to array surface; dsDNA, one strand shown. An outline of the steps: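 Transcription factors, each fused N-terminally to a polyhistidine tag and DsRed, were expressed in E. coli BL21-CodonPlus and purified on Ni–NTA. A custom Agilent array was made double-stranded by primer extension with Cy5-dUTP and blocked with 2% BSA. It was incubated with 200 nM protein in PBS, 2% BSA, salmon testes DNA and 50 µM zinc acetate at 25 °C for 1 h, then washed. The binding signal is per-feature fluorescence intensity (arbitrary units) read on an Axon 4000B scanner.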
Chain of OsWRKY34 (Q0JBA9 entry or part of it): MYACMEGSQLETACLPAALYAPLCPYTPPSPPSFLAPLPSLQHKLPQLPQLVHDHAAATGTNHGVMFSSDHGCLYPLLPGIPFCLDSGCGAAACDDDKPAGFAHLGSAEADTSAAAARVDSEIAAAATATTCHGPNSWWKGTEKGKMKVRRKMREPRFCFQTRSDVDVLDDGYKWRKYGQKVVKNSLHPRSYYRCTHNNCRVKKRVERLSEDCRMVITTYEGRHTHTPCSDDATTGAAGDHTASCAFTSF
Take “TAGCAACTCCGTTCTTTTTCTTCTTTTCTCTCACTCACTCCGGAGTCACCTAGTGCAG”: the binding signal is 8360 fluorescence intensity (a.u.).

Take “CTCTTATAACCACTTCTTTTTAAATCATTTGTTTATATGTCGGAGTCACCTAGTGCAG”: the binding signal is 10200 fluorescence intensity (a.u.). As for “TGGTCTGGCAGTTTTTGAGACGGGGAGTTGACTCAGATATCGGAGTCACCTAGTGCAG”, the binding signal was 9260 fluorescence intensity (a.u.). On to “AGGCTCTATTGGTTTCTCCTCTGTACATACAGTAGTAGTCCGGAGTCACCTAGTGCAG”, for which the binding signal is 8640 fluorescence intensity (a.u.). With “TTCTACACTCTCTTGATCAGCTCTCACCACTATGTACACTCGGAGTCACCTAGTGCAG” the figure was 8860 fluorescence intensity (a.u.); with “TTTTTTTCGGTCTCAATATTTTTTTTTCTCACGTCTTTCGCGGAGTCACCTAGTGCAG”, 10800 fluorescence intensity (a.u.).

Consider “CCTTGACCGTTCCCAGAAAGGTTGACCGTTGTCCGTCACTCGGAGTCACCTAGTGCAG”, for which the binding signal was 9240 fluorescence intensity (a.u.). The result for “CTCGACCACACATATATGTTCGATACATTCCATATCTTCCCGGAGTCACCTAGTGCAG” reads 10700 fluorescence intensity (a.u.). The result for “TTGATACCGTTGACTTTTTAGCACATGTTTGACCATTCATCGGAGTCACCTAGTGCAG” reads 39400 fluorescence intensity (a.u.).

As to “ATCTCGGTCTCTCACAAGACACACAGCTAATTAGCTCTATCGGAGTCACCTAGTGCAG”, the binding signal is 8470 fluorescence intensity (a.u.). With “TGATGTGTGGGTGGTGGTGGTGGTGTGCCTTGTGTAGGTACGGAGTCACCTAGTGCAG” the figure was 20800 fluorescence intensity (a.u.); with “TCTCTCTGTGTGTGTTTGTGTCATATATGAGTTTGTGGGTCGGAGTCACCTAGTGCAG”, 9570 fluorescence intensity (a.u.).

As for “GCCTCCGCCGCCGCCGCCGCCGCCGCGTCGTCTCCGACCGCGGAGTCACCTAGTGCAG”, the binding signal is 9710 fluorescence intensity (a.u.).

Consider “GACTTTTTAGCACATGTTTAACCGTTCGTCTTATTCAAAACGGAGTCACCTAGTGCAG”, for which the binding signal was 12100 fluorescence intensity (a.u.). With “TCCTCGCGACCTTAATTTACTCCTCCAATGGCCGCCGCTGCGGAGTCACCTAGTGCAG” the figure was 8600 fluorescence intensity (a.u.). With “ATTTTGGTACTACTCTATATTTTAGTTTGCAGCTTGTGCTCGGAGTCACCTAGTGCAG” the figure was 10600 fluorescence intensity (a.u.); with “ATCCCAATCCATGATCCAGCCATTCATCATCTGCATATATCGGAGTCACCTAGTGCAG”, 9790 fluorescence intensity (a.u.); with “TTGACCTTTTCTTTGTTGAACGTTGACCGTTCCGTCTTATCGGAGTCACCTAGTGCAG”, 14300 fluorescence intensity (a.u.). With “GTCTTATTGTGGTTGGGAGTTTAACGGTGTACCGAAGAAACGGAGTCACCTAGTGCAG” the figure was 8780 fluorescence intensity (a.u.).

On to “GTAGGAAAGTTTGTTTGTGTGTGTAGAAAAGTTTTGATGTCGGAGTCACCTAGTGCAG”, for which the binding signal was 21000 fluorescence intensity (a.u.).

Turning to “ACCCGTCTCTCTTTCTTTCTTTCTCTCTCTCCTGTGTTTTCGGAGTCACCTAGTGCAG”, the binding signal is 8600 fluorescence intensity (a.u.). As for “GAAGGTTGCTGTTGCTTGTTGTTGGTAGTGTCTTGTGTGCCGGAGTCACCTAGTGCAG”, the binding signal is 9090 fluorescence intensity (a.u.). As for “TGTTAGTATTAGGGTGCTTTTGGGTTTGGGGTTTCTGCCACGGAGTCACCTAGTGCAG”, the binding signal is 24200 fluorescence intensity (a.u.).

“CCTGTCATGGAGGATGTTTCCTGAAGTTTCAGAGCTGTATCGGAGTCACCTAGTGCAG”: the binding signal is 8310 fluorescence intensity (a.u.).

On to “TTCTCTTTTTCTTTTTATTTTTTCGTTCTCGTCGCCGCCGCGGAGTCACCTAGTGCAG”, for which the binding signal was 8330 fluorescence intensity (a.u.).

As to “GACGGCGCCCTGCGGCTTCGGTTGCGGGGTGGGTGGTGGCCGGAGTCACCTAGTGCAG”, the binding signal is 10300 fluorescence intensity (a.u.). For “AGTTAGTCAAGCGTATCCTATTTTACGTGCCCGCGCGAATCGGAGTCACCTAGTGCAG”, the binding signal was 9610 fluorescence intensity (a.u.). The result for “GCCCTTAACGCGATCATGTAACAATGTATCTAAGCCTATACGGAGTCACCTAGTGCAG” reads 8200 fluorescence intensity (a.u.). With “CGATCGATCGATCGCGCGCCTCCGCCTATAAATTCTTGCCCGGAGTCACCTAGTGCAG” the figure was 8230 fluorescence intensity (a.u.); with “GTTGGGGTGGTTGGTTTGGGGATCCCCTGTTGTACCCTGCCGGAGTCACCTAGTGCAG”, 10700 fluorescence intensity (a.u.); with “TCAAACCTCGCGACTTCTTCTTCCACCTCTCGCTCCGGGCCGGAGTCACCTAGTGCAG”, 11800 fluorescence intensity (a.u.). For the sequence “CCGTCGATTTGGTTGGTTGGTTGATCGGCGGCGAGGAGGGCGGAGTCACCTAGTGCAG”, the binding signal was 11400 fluorescence intensity (a.u.). For the sequence “TTTATGTAATGCCTTAAGATCACACATTGACTTATTTTTGCGGAGTCACCTAGTGCAG”, the binding signal is 8050 fluorescence intensity (a.u.).

As for “GACGTATCATAGTCTCTGTTTAGATTTCTAGTACTATGATCGGAGTCACCTAGTGCAG”, the binding signal is 9340 fluorescence intensity (a.u.). The result for “ATTCGAGATCAGCTTTCTCTTCTATTTTGCTACTAGTTCTCGGAGTCACCTAGTGCAG” reads 13000 fluorescence intensity (a.u.); that for “GGCAACCACCTCAATTATTATTCCATTCCCTACCACCACTCGGAGTCACCTAGTGCAG”, 9980 fluorescence intensity (a.u.); that for “CCCTCCGCTGAGGTTGCGGTTGATGATCTTTCATCAGTGACGGAGTCACCTAGTGCAG”, 8590 fluorescence intensity (a.u.). “CCGGGACGTGTGCCGCCGCTTAAGCCCGCTCTTTATACGTCGGAGTCACCTAGTGCAG”: the binding signal is 9690 fluorescence intensity (a.u.).

As for “GGAATCTGGGAGGTGGGTGGGCCCCACGGCGGAGACTCCGCGGAGTCACCTAGTGCAG”, the binding signal is 17200 fluorescence intensity (a.u.). The result for “CTAAATATTTGACGCCGTTGACTTTTTAAAACATGTTTGACGGAGTCACCTAGTGCAG” reads 30500 fluorescence intensity (a.u.); that for “CGCTTACAGTCCACTCTCCACTGCGCCCGCATGAGTCATGCGGAGTCACCTAGTGCAG”, 8880 fluorescence intensity (a.u.). With “GTGTGGTCGTCGTGTCGGCGGCGGCGGCGGCGGCGGGAGGCGGAGTCACCTAGTGCAG”, the binding signal was 14300 fluorescence intensity (a.u.).
